Read-out in experiment [1]: Macrophage colony-stimulating factor (MCSF), CSF1 (gene 1435)
Kind of experiment: BSK_hDFCGF_MCSF: BioMAP Diversity Plus: hDFCGF Assay for Macrophage colony-stimulating factor (MCSF) Biomarker Activity (AID 2283060). Conditions: primary human foreskin fibroblasts; actives raise or lower the signal. In a few lines:
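Human foreskin primary fibroblasts were treated with test chemical for 24 h, and M-CSF was then measured by ELISA. Data were fitted bidirectionally against DMSO as the negative control and activity baseline.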

Experiment [2] is described as follows: BSK_hDFCGF_SRB: Viability Assessment in the BioMAP Diversity Plus: hDFCGF Assay (AID 2283061).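 Also: cells exposed to compound for 24 h before the read.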 The note with it: primary human foreskin fibroblasts. In a few lines: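 Human foreskin primary fibroblasts were treated with compound and assessed 24 h after dosing. Total protein was measured by sulforhodamine B staining (0.1% SRB after 10% TCA fixation, 560 nm read) as a cytotoxicity marker, with bidirectional fitting against DMSO baseline.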

Read-out in experiment [3]: TIMP metallopeptidase inhibitor 1 (TIMP1), TIMP1 (gene 7076)
The experiment is described as follows: BSK_hDFCGF_TIMP1: BioMAP Diversity Plus: hDFCGF Assay for TIMP metallopeptidase inhibitor 1 (TIMP1) Biomarker Activity (AID 2283062). Conditions: primary human foreskin fibroblasts; actives raise or lower the signal. The gist of the method: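 Primary human foreskin fibroblasts in the hDFCGF system were dosed with compound for 24 h, then TIMP-1 was measured by ELISA. Activity was fitted bidirectionally relative to DMSO control; parallel SRB staining assessed cytotoxicity.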

Read-out in experiment [4]: Monokine induced gamma interferon (MIG), CXCL9 (gene 4283)
Kind of experiment: BSK_hDFCGF_MIG: BioMAP Diversity Plus: hDFCGF Assay for Monokine induced gamma interferon (MIG) Biomarker Activity (AID 2283063). The note with it: primary human foreskin fibroblasts; actives raise or lower the signal. The gist of the method:
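ELISA read-out of MIG from primary human dermal fibroblasts 24 h post-dosing. Gain or loss of signal fitted bidirectionally, DMSO as baseline.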

Read-out in experiment [5]: Matrix Metallopeptidase 1 (MMP1), MMP1 (gene 4312)
Kind of experiment: BSK_hDFCGF_MMP1: BioMAP Diversity Plus: hDFCGF Assay for Matrix Metallopeptidase 1 (MMP1) Biomarker Activity (AID 2283064). Conditions: primary human foreskin fibroblasts; actives raise or lower the signal. In a few lines: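 ELISA read-out of MMP1 from human foreskin fibroblasts (primary skin cells), 24 h post-dose. Gain or loss of signal was fitted bidirectionally versus DMSO negative control; cytotoxicity was checked by SRB in parallel cultures.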

Read-out in experiment [6]: Vascular cell adhesion molecule 1 (VCAM1), VCAM1 (gene 7412)
Kind of experiment: BSK_hDFCGF_VCAM1: BioMAP Diversity Plus: hDFCGF Assay for Vascular cell adhesion molecule 1 (VCAM1) Biomarker Activity (AID 2283065).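 As to AC50: VCAM-1 protein level quantified by ELISA after 24 h chemical exposure.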 The note with it: primary human foreskin fibroblasts; actives raise or lower the signal. The gist of the method: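 Primary human foreskin fibroblasts (hDFCGF system) were dosed with chemical and VCAM-1 was measured by ELISA 24 h later. Bidirectional curve fitting used DMSO as negative control and activity baseline.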

Read-out in experiment [7]: Plasminogen activator inhibitor-1 (PAI1), SERPINE1 (gene 5054)
Kind of experiment: BSK_hDFCGF_PAI1: BioMAP Diversity Plus: hDFCGF Assay for Plasminogen activator inhibitor-1 (PAI1) Biomarker Activity (AID 2283066). Conditions: primary human foreskin fibroblasts; actives raise or lower the signal. The gist of the method:
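PAI-1 levels in human dermal foreskin fibroblasts were quantified by ELISA 24 h after dosing, with gain or loss analysed against DMSO. Overt cytotoxicity was checked by sulforhodamine B total-protein staining in parallel cultures.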

Read-out in experiment [8]: Intercellular Adhesion Molecule 1 (ICAM1), ICAM1 (gene 3383)
The experiment is described as follows: BSK_KF3CT_ICAM1: BioMAP Diversity Plus: KF3CT Assay for Intercellular Adhesion Molecule 1 (ICAM1) Biomarker Activity (AID 2283067). Conditions: primary human keratinocytes with fibroblasts; actives raise or lower the signal. In a few lines: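 Human keratinocyte plus foreskin fibroblast primary co-culture was exposed to chemical for 24 h. ICAM-1 was then quantified by ELISA, and the data were fit bidirectionally against DMSO as the negative control and baseline.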

Read-out in experiment [9]: Interferon-gamma inducible Protein 10 (IP10), CXCL10 (gene 3627)
The experiment is described as follows: BSK_KF3CT_IP10: BioMAP Diversity Plus: KF3CT Assay for Interferon-gamma inducible Protein 10 (IP10) Biomarker Activity (AID 2283068). The note with it: primary human keratinocytes with fibroblasts; actives raise or lower the signal. In a few lines: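 In a primary skin co-culture of keratinocytes and fibroblasts, IP-10 is quantified by ELISA at 24 h after dosing. SRB staining of parallel wells monitors overt toxicity. Curves are fitted both directions against DMSO.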

Experiment [10] can be described thus: BSK_KF3CT_SRB: Viability Assessment in the BioMAP Diversity Plus: KF3CT Assay (AID 2283069).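 Also: fitted for both signal gain and loss against DMSO baseline.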 Conditions: primary human keratinocytes with fibroblasts. In a few lines:
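SRB read-out at 560 nm (0.1% stain, TCA-fixed cells) gauges overt cytotoxicity in a human skin keratinocyte–fibroblast co-culture 24 h post-dosing. Signal change was fitted bidirectionally relative to DMSO control.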

As a reminder, the AC50 is the concentration at which the activity in the assay is half-maximal.

Calls of active or inactive are those of the source. The calls were made as follows: active = hit-call score of the fitted dose curve at least 0.9, where 1 is the maximum; inactive = score below 0.9.

Consider `Cc1ccc(N=CN(C)C=Nc2ccc(C)cc2C)c(C)c1`, for which the AC50 in [1] was 15.2 µM (active); in experiment [2], 28.4 µM (active); in experiment [3], 31 µM (active); in [4] it was 29.7 µM (active); in [5], 33.2 µM (active); in [6], 15.8 µM (active). In addition, the values for the concentration at half-maximal activity (AC50) in [7], in experiment [9] and in experiment [10] were 29.7 µM (active), 32.7 µM (active) and 28.6 µM (active), respectively. Further, the outcome in experiment [8] was inactive.

As for `Clc1cccc(C(Cl)(Cl)Cl)n1`, the result in [1], in experiment [2], in [3], in experiment [4], in experiment [5] and in [6] was inactive. In addition, the outcome in experiment [7], in [8] and in experiment [10] was inactive.

With `N#Cc1c(Cl)cccc1Cl`, the result in experiment [1], in [2], in experiment [3], in experiment [4], in [5] and in experiment [6] was inactive. The outcome in experiment [7], in [8], in experiment [9] and in experiment [10] was inactive.

Regarding `O=C(Nc1ccccc1-c1ccc(Cl)cc1)c1cccnc1Cl`, the outcome in experiment [1], in experiment [2], in [3], in [4], in [5] and in experiment [6] was inactive. In addition, the result in [7], in experiment [8] and in experiment [10] was inactive. The concentration at half-maximal activity (AC50) in [9] is 0.128 µM (active).

As to `CCOP(=S)(OCC)Oc1nc(Cl)n(C(C)C)n1`, the result in [1], in [2], in [3], in experiment [4], in experiment [5] and in experiment [6] was inactive. In addition, the outcome in experiment [7], in experiment [8] and in experiment [10] was inactive.

`CCOC(=O)C(C)OC(=O)c1cc(Oc2ccc(C(F)(F)F)cc2Cl)ccc1[N+](=O)[O-]` (centres undefined): the outcome in experiment [2], in [3], in experiment [4], in [5], in [6] and in [7] was inactive. Also, the outcome in experiment [8], in experiment [9] and in [10] was inactive.

Take `CC(C)Nc1nc(Cl)nc(NC(C)C)n1`: the outcome in experiment [1], in [2], in [3], in experiment [4], in experiment [5] and in [6] was inactive. For the same compound, the result in experiment [7], in experiment [8] and in experiment [10] was inactive.

Take `CNC(=O)N(C)c1nnc(C(C)(C)C)s1`: the result in experiment [1], in experiment [2], in [3], in experiment [4], in [5] and in [6] was inactive. Besides, the outcome in [7], in [8], in [9] and in experiment [10] was inactive.

Turning to `Cc1cnc(C2=NC(C)(C(C)C)C(=O)N2)c(C(=O)O)c1` (centres undefined), the result in experiment [1], in experiment [2], in experiment [3], in experiment [4], in experiment [5] and in experiment [6] was inactive. For the same compound, the outcome in [7], in experiment [8] and in [10] was inactive.

On to `CCC(C)n1c(=O)[nH]c(C)c(Br)c1=O` (centres undefined), for which the result in experiment [1], in experiment [2], in [3], in experiment [4], in [5] and in [6] was inactive. The outcome in [7], in experiment [8] and in experiment [10] was inactive.

With `CCOc1nc(C(Cl)(Cl)Cl)ns1`, the result in experiment [1], in experiment [2], in [3], in experiment [4], in experiment [5] and in [6] was inactive. Also, the result in experiment [7], in experiment [8], in [9] and in experiment [10] was inactive.

With `COc1ccc(-c2ccccc2)cc1NNC(=O)OC(C)C`, the result in [2], in experiment [3], in [4], in experiment [5], in [6] and in experiment [7] was inactive. Also, the result in experiment [8], in experiment [9] and in experiment [10] was inactive.

Regarding `CS(=O)(=O)c1cc(C(F)(F)F)ccc1C(=O)c1cnoc1C1CC1`, the result in experiment [1], in experiment [2], in experiment [3], in experiment [4], in [5] and in experiment [6] was inactive. Also, the result in experiment [7], in experiment [8] and in experiment [10] was inactive.

With `CC1(C)C(C=C(Cl)Cl)C1C(=O)OC(C#N)c1cccc(Oc2ccccc2)c1` (centres undefined), the result in [1], in experiment [2], in [3], in experiment [4], in [5] and in experiment [6] was inactive. Further, the result in [7], in experiment [8], in [9] and in [10] was inactive.

Turning to `Cn1c(-c2ccccc2)cc(-c2ccccc2)[n+]1C`, the AC50 in experiment [1] was 5.47 µM (active); in experiment [3], 20 µM (active). Further, the result in [2], in experiment [4], in experiment [5], in experiment [6], in experiment [7] and in experiment [8] was inactive. The outcome in experiment [10] was inactive.

Regarding `COC(=O)NS(=O)(=O)c1ccc(N)cc1`, the result in experiment [1], in [2], in experiment [3], in [4], in experiment [5] and in [6] was inactive. In addition, the result in experiment [7], in experiment [8] and in experiment [10] was inactive.

With `CCN(CC)c1nc(C)cc(OP(=S)(OC)OC)n1`, the concentration at half-maximal activity (AC50) is 14.6 µM (active) in [1], 4.09 µM (active) in [5], 27 µM (active) in experiment [6] and 11.3 µM (active) in experiment [7]. The outcome in [2], in experiment [3], in [4], in experiment [8] and in [10] was inactive.

(Values after PubChem BioAssay (EPA / NIEHS).)
